Results on 14 compounds are retold here after PubChem BioAssay.

The source made the active and inactive calls.

One assay has as its target Albumin (Bos taurus) (UniProt P02769). The experiment in a line: bovine serum albumin binders on microarray, profiling panel, artefact control for SMM control protein annotation, biochemical, small-molecule microarray, Alexa647 label, 635/667 nm fluorescence (AID 1118).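 Further: score merges 667 nm emission intensity and signal-to-noise per printed compound spot.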 Particulars: BSA-A647 binding, fluorescence 635 nm, higher = more signal.
Assay [1] can be described thus: small-molecule microarray binders of probe aXIP, primary screen, biochemical, NeuroSMM set, 635/667 nm fluorescence (AID 1119).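 Further: probe is the protein aXip251-270 applied at 1 µg/mL to compound-printed slides; binding of probe to printed compounds measured as 667 nm fluorescence plus signal to noise.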 The note with it: higher = more signal, called active from +8 up or from −8 down.
The nature of assay [2]: small-molecule binders of probe aNOTCH3, primary screen, biochemical, small-molecule microarray, 635/667 nm fluorescence (AID 1120).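 Further: probe is a biotin-tagged antibody raised against NOTCH3 rather than NOTCH3 protein; score merges spot fluorescence near 667 nm with spot signal to noise.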 The note with it: higher = more signal.
Assay [3] can be described thus: small-molecule binders of probe aNOTCH2, primary screen, biochemical, small-molecule microarray, 635/667 nm fluorescence (AID 1121).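 Further: score merges feature fluorescence read at 667 nm with its signal to noise.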 The note with it: higher = more signal.
In assay [4] the target is Carbonic anhydrase 2 (Homo sapiens) (UniProt P00918). The assay is described as follows: CAII small-molecule binders, profiling panel, biochemical, small-molecule microarray, Alexa647-labelled CAII (AID 1122). The note with it: CAII-A647 binding fluorescence, higher = more signal.
The nature of assay [5]: COS7 lysate on small-molecule microarray, probe aHis, 635 nm (AID 1123).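 Further: z-score combines 667nm fluorescence intensity with signal-to-noise per printed compound spot.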 Particulars: COS7 cell lysate, fluorescence, higher = more signal.
A short description of assay [6]: compound binding in COS7 lysate, probe aLAP1, primary screen, cell lysate, small-molecule microarray (AID 1124).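 Further: lysate comes from COS7 cells expressing LAP1 and is applied at 0.3 µg/mL; score merges spot fluorescence near 667 nm with signal-to-noise over triplicate slides.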 The note with it: probe aLAP1, fluorescence, higher = more signal.
The next assay deals with Sam68 (KHDRBS1). The assay is described as follows: Sam68 small-molecule binders, primary screen, biochemical, small-molecule microarray, 635 nm fluorescence (AID 1125).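 Further: score merges 667 nm channel intensity with signal to noise over triplicate slides.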 Particulars: small-molecule microarray binding, higher = more signal.
Assay [7] concerns Chordin-like protein 2 (CHRDL2). The assay is described as follows: CHRDL2 small-molecule binders, primary screen, biochemical, small-molecule microarray, 635 nm fluorescence (AID 1126).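 Further: printed compound slides probed with Chrdl2 protein at 4 µg/mL for 1 h at 4 C; score merges 667 nm emission intensity with signal to noise over three replicate slides.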 The note with it: small-molecule microarray binding, fluorescence 635 nm; higher = more signal.
For assay [8], the target named is Concanavalin-A (Canavalia ensiformis) (UniProt P02866). The experiment in a line: ConA small-molecule binders, primary screen, artefact control for SMM control protein annotation, biochemical, small-molecule microarray, Alexa647 label, 635 nm (AID 1127).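 Further: z combines 667 nm emission intensity with signal-to-noise across three replicate slides.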 Particulars: ConA-A647 binding fluorescence, higher = more signal.
Concanavalin-A (Canavalia ensiformis), sequence (P02866 whole entry, looked up): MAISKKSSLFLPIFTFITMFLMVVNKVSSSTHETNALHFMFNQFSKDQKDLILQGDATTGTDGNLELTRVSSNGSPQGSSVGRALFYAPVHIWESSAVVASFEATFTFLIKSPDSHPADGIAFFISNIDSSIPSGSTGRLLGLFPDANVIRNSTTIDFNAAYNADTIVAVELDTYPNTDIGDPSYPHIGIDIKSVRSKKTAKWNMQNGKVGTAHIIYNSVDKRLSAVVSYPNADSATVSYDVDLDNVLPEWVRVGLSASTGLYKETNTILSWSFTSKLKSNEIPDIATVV

Albumin (Bos taurus), sequence (P02769 whole entry, looked up): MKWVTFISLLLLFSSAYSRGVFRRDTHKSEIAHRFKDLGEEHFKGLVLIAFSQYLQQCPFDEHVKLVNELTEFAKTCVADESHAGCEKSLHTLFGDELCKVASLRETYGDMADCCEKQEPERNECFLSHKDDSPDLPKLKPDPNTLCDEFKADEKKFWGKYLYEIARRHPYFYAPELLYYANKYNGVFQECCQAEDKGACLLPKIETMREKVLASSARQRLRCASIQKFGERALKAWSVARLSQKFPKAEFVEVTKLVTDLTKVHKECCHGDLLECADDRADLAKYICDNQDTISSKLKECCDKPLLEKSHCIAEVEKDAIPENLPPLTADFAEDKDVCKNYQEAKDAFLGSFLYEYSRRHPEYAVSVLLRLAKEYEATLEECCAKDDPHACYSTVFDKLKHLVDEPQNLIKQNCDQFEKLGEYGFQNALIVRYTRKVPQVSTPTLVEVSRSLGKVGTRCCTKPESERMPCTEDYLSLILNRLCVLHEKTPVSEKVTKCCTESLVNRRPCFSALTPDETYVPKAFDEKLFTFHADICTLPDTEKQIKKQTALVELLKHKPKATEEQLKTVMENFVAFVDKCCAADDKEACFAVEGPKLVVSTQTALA

With `CC(=O)n1cc(C(O)C2C=CC3C(=O)N(c4ccccc4)C(=O)C3N2Nc2ccc(C#N)cc2)c2ccccc21` (stereo not given), the composite z-score is 0.938 with Albumin (Bos taurus); 0.307 in assay [2]; 0.0753 in [3]; 0.798 in assay [4]; 2.7 in assay [5]; 0.53 in assay [6]. The values for the composite z-score (with Sam68 (KHDRBS1); in [7]; in assay [8]) were 1.31, -0.776 and 0.876, respectively. In addition, in [1], the composite Z-score is -0.187 (inactive).
Regarding `CCOC(=O)C1=CC[C@@H](c2ccccc2)N(S(=O)(=O)c2ccc(C)cc2)[C@H]1c1ccc(C#N)cc1`, the composite z-score with Albumin (Bos taurus) was 0.801; in assay [2], 0.116; in assay [3], -0.0158; in assay [4], 0.356; in assay [5] it was 1.56; in assay [6], 0.791. Moreover, the composite z-score is 1.33 in the assay on Sam68 (KHDRBS1), -1.25 in assay [7] and 1.12 in assay [8]. For the same compound, in assay [1], the composite Z-score is 0.662 (inactive).
Take `C=CCNC(=O)[C@H]1[C@@H]2C(=O)O[C@@H](c3ccccc3)[C@@H](c3ccccc3)N2[C@@H](c2ccc(OCCO)cc2)[C@]12C(=O)N(C(=O)OCCOC)c1ccc(C#CC3(O)CCCCCC3)cc12`: the composite z-score with Albumin (Bos taurus) was -1.02; in [2], 0.373; in assay [3] it was 0.308; in [4], 0.615; in [5] it was 1.9; in [6], 1.5. Besides, the composite z-score in the assay on Sam68 (KHDRBS1) was 1.3; in [7], 1.1; in assay [8], 1.07. For the same compound, in assay [1], the composite Z-score was -0.586 (inactive).
For the compound `C=C(CCCC)C(=O)CC[C@H](OC(C)=O)c1ccc(CO)o1`, the composite z-score in the assay with Albumin (Bos taurus) is -0.471; in assay [2], 0.0701; in assay [3] it was -0.117; in assay [4], 0.637; in [5], 0.136; in assay [6] it was 0.164. Moreover, the values for the composite z-score (in the assay on Sam68 (KHDRBS1); in [7]; in assay [8]) were 0.865, -0.149 and -0.0156, respectively. Moreover, the composite Z-score in [1] is 0.304 (inactive).
With `O=C1O[C@H](c2ccccc2)[C@H](c2ccccc2)N2[C@H]1[C@@H](C(=O)N1CCCCCCC1)[C@]1(C(=O)Nc3ccc(C#CC4=CCCCC4)cc31)[C@H]2c1ccc(O)cc1`, the composite z-score was 0.599 with Albumin (Bos taurus); 2.37 in assay [2]; 1.22 in assay [3]; 1.1 in assay [4]; 5.31 in assay [5]; 1.2 in assay [6]. Besides, the composite z-score was found to be 1.35 in the assay on Sam68 (KHDRBS1), 1.71 in [7] and 1.14 in assay [8]. Also, the composite Z-score in assay [1] is 10.9 (active).
Regarding `CCCCC(=C=CC[C@H](O)c1ccccc1OCCO)C[C@H](O)c1cc(Cl)cc(Cl)c1O`, the composite z-score was 0.233 in the assay with Albumin (Bos taurus); -0.0448 in assay [2]; -0.175 in [3]; 0.649 in assay [4]; 0.499 in assay [5]; 0.569 in assay [6]. The figures for the composite z-score (in the assay with Sam68 (KHDRBS1); in assay [7]; in assay [8]) were 0.811, -0.473 and 0.907, respectively. Further, the composite Z-score in [1] was 0.45 (inactive).
For the compound `COCCOC(=O)N1C(=O)[C@@]2(c3ccccc31)[C@H](C(=O)N1CCCCCCC1)[C@H]1C(=O)O[C@H](c3ccccc3)[C@H](c3ccccc3)N1[C@@H]2c1ccccc1OCCO`, the composite z-score with Albumin (Bos taurus) worked out at 0.911; in assay [2], 1.5; in assay [3], 0.699; in [4] it was 0.838; in [5], 3.32; in assay [6], 1.19. The composite z-score came to 1.29 with Sam68 (KHDRBS1), 1.32 in assay [7] and 1.2 in assay [8]. For the same compound, the composite Z-score in assay [1] was 3.89 (inactive).
As to `Cc1ccc(S[C@]2(C(=O)NCC(C)C)CC(=O)N(Cc3ccccc3)[C@@H]2c2ccc(CO)cc2)cc1`, the composite z-score with Albumin (Bos taurus) is 0.397; in [2] it was -0.406; in assay [3], 0.0196; in [4], 0.748; in [5] it was 1.78; in [6] it was 0.984. Further, the values for the composite z-score (in the assay with Sam68 (KHDRBS1); in [7]; in assay [8]) were -0.0273, -2.02 and -1.1, respectively. Also, the composite Z-score in [1] was 0.941 (inactive).
For the compound `CC1CC/C=C\[C@H]2OC34C=CCN(c5ccc6ccccc6c5)C(=O)[C@H]3N(CCCCCO)C(=O)[C@@H]4C2C(=O)O1` (stereo not given in full), the composite z-score was -0.158 in the assay with Albumin (Bos taurus); -0.372 in [2]; -0.0941 in assay [3]; -0.622 in assay [4]; -0.357 in assay [5]; -0.615 in assay [6]. For the same compound, the composite z-score in the assay on Sam68 (KHDRBS1) is -1.95; in assay [7], -1.25; in assay [8], -1.23. Further, the composite Z-score in assay [1] was 0.322 (inactive).
On to `C=C(C(=O)CC[C@@H](OC(=O)c1cccnc1)c1ccc(CO)o1)C(C)C`, for which the composite z-score in the assay with Albumin (Bos taurus) was 0.0207; in assay [2] it was 0.101; in assay [3], -0.0698; in assay [4], 0.614; in assay [5], 0.583; in [6] it was 0.697. Moreover, the composite z-score in the assay with Sam68 (KHDRBS1) came to 1.24; in assay [7], 0.584; in assay [8], 0.383. The composite Z-score in assay [1] is 0.278 (inactive).
In the case of `COCCOC(=O)N1C(=O)[C@@]2(c3cc(C#CCC(C(=O)OC)C(=O)OC)ccc31)[C@H](c1ccccc1OCCO)N1[C@H](c3ccccc3)[C@H](c3ccccc3)OC(=O)[C@H]1[C@@H]2C(=O)Nc1nc2ccccc2s1`, the composite z-score with Albumin (Bos taurus) is 0.757; in [2], 0.261; in assay [3], -0.0048; in assay [4], 0.324; in assay [5], 1.93; in [6], 1.47. Further, the values for the composite z-score (with Sam68 (KHDRBS1); in [7]; in [8]) were 1.31, 0.554 and 1.12, respectively. In addition, the composite Z-score in [1] is 0.794 (inactive).
As for `O=C(NCCN1CCOCC1)[C@@H]1c2ccccc2C(=O)N(Cc2cc(F)cc(C(F)(F)F)c2)[C@H]1c1ccc(CO)cc1`, the composite z-score in the assay with Albumin (Bos taurus) is -0.265; in assay [2] it was 0.49; in assay [3], -0.222; in assay [4] it was 0.724; in [5] it was 2.53; in assay [6] it was -0.062. Also, the composite z-score was 0.463 in the assay with Sam68 (KHDRBS1), -1.55 in assay [7] and -0.287 in assay [8]. The composite Z-score in [1] is -0.543 (inactive).
With `CN1C(=O)C2C=CC(C(O)C3=C[C@H]4C[C@@H](C3)C4(C)C)N(Nc3ccc([N+](=O)[O-])cc3[N+](=O)[O-])C2C1=O` (stereo not given in full), the composite z-score with Albumin (Bos taurus) is 0.909; in assay [2], 0.289; in assay [3], 0.186; in assay [4] it was 0.722; in assay [5], 2.38; in assay [6], 0.805. Also, the composite z-score in the assay with Sam68 (KHDRBS1) was determined as 1.12; in assay [7] it was 0.51; in [8] it was 1.16. For the same compound, in [1], the composite Z-score was 1.09 (inactive).
On to `COCCOC(=O)N1C(=O)[C@@]2(c3cc(C#CCC(C(=O)OC)C(=O)OC)ccc31)[C@H](c1ccc(OCCO)cc1)N1[C@H](c3ccccc3)[C@H](c3ccccc3)OC(=O)[C@H]1[C@@H]2C(=O)NC[C@H](O)c1ccccc1`, for which the composite z-score in the assay with Albumin (Bos taurus) was 0.599; in assay [2], 0.272; in assay [3], -0.132; in [4], 0.563; in assay [5], 2.42; in [6], 0.41. Further, the composite z-score in the assay on Sam68 (KHDRBS1) stood at 1.32; in [7], 0.45; in assay [8], 1.01. In addition, the composite Z-score in [1] was -0.33 (inactive).
